High-throughput results: PubChem BioAssay, Broad Institute
Tgondii IFNg: blocks Toxoplasma gondii growth in the presence of IFN-gamma; Toxoplasma gondii growth in IFN-gamma-treated host cells; hits give low values; activity change, negative = inhibition, % (test concentration not listed); 69,000 compounds, 3.8% hits; AID 1259416; in the data active = activity change below about -70%, passing the limit was not always enough;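 note: host cells are HeLa cells infected with Toxoplasma gondii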
Each line names hits and unclear results; the compound was inactive in the other large screens; ! = not confirmed by another sample. Shown is part of a subset that was picked to be rich in hits.

CCS(=O)(=O)N1CCC[C@]2(C(=O)NCC3CC3)CN(Cc3cnn(C)c3)C[C@H]2C1	none
O=C(Nc1cccc(Cl)c1)C1Cn2ccnc2C2(CCN(C(=O)C3CCC3)CC2)O1 (centres undefined)	none
O=S(=O)(N1CCOCC1)N1CCCCC1CCc1ccccc1 (centres undefined)	none
CC(O)COC[C@H]1O[C@@H]2O[C@H]3[C@H](O)[C@@H](O)[C@@H](O[C@H]4[C@H](O)[C@@H](O)[C@@H](O[C@H]5[C@H](O)[C@@H](O)[C@@H](O[C@H]6[C@H](O)[C@@H](O)[C@@H](O[C@H]7[C@H](O)[C@@H](O)[C@@H](O[C@H]8[C@H](O)[C@@H](O)[C@@H](O[C@H]1[C@H](O)[C@H]2O)O[C@@H]8COCC(C)O)O[C@@H]7COCC(C)O)O[C@@H]6COCC(C)O)O[C@@H]5COCC(C)O)O[C@@H]4COCC(C)O)O[C@@H]3COCC(C)O (some centres undefined)	none
CC(C)CC(=O)N1C[C@H]2OCCN(c3ncc(F)cn3)[C@H]2C1	none
COc1ccc(S(=O)(=O)Nc2ccc3c(c2)C(=O)N([C@H](C)CO)C[C@@H](C)[C@H](CN(C)S(=O)(=O)c2ccc(Cl)cc2)OCCCC[C@H](C)O3)cc1	Tgondii IFNg -113
CC1CCN(S(=O)(=O)c2ccc3c(c2)CCC(=O)N3CC(=O)Nc2cccc(F)c2)CC1	none
O=C(c1csc(-c2cccnc2)n1)N1CCOC(c2ccc(Cl)cc2)C1 (centres undefined)	none
O=C1N(Cc2ccccc2)C(=O)C2(CCN(CC3CC=CCC3)CC2)N1CCc1ccccc1 (centres undefined)	none
O=C(Nc1cc(F)cc(F)c1)c1c(O)c2cccnc2n(-c2cccc(F)c2)c1=O	Tgondii IFNg -106
Cc1cc(C)c(NS(=O)(=O)c2cc3c4c(c2)CCC(=O)N4CCC3)c(C)c1	none
Cc1ccc(S(=O)(=O)Nc2ccc3c(c2)C(=O)N([C@@H](C)CO)C[C@@H](C)[C@@H](CN(C)Cc2ccc(C(F)(F)F)cc2)O3)cc1	none
Cc1cnc2c(C(=O)N(C)Cc3nc4ccc(F)cc4[nH]3)cnn2c1	none
Cn1cc(C(CNC(=O)Nc2ccccc2Cl)c2cccnc2)c2ccccc21 (centres undefined)	none
Cc1ccc(C(=O)O)cc1NC(=O)c1cccs1	none
N#Cc1c(NC(=O)C2CC(=O)OC23CCCCC3)sc2c1CCCCC2 (centres undefined)	Tgondii IFNg -91
O=C1CCc2cc(S(=O)(=O)N3CCc4ccccc43)cc3c2N1CCC3	none
O=S1(=O)N[C@H]2CCCN2c2ccccc21	none
COc1c(C)cnc(CN(C)C(=O)c2cc(C(C)C)nn2C)c1C	none
O=c1c(CN(Cc2ccccn2)CC2CCCO2)coc2ccccc12 (centres undefined)	none
Cc1ccccc1-c1nc(CN(C)S(=O)(=O)c2ccc(Cl)cc2)c(C)o1	none
COc1ccccc1-c1nccn1CCc1n[nH]c(=O)[nH]1	none
Cc1ccc(S(=O)(=O)N2CCC3(CC3C(=O)Nc3cccc(F)c3)C2)cc1 (centres undefined)	none
Cc1cc(C)cc(NC(=O)Cn2c(=O)ccc3cc(S(=O)(=O)N4CCCC4)ccc32)c1	none
Cc1ccccc1-c1noc(-c2c(O)c3ccccc3n(C)c2=O)n1	none
CN(C)CCOCC1CN(C(=O)c2ccc[nH]2)Cc2ccnn2C1 (centres undefined)	none
CC(C)=CCc1c2c(c3occ(-c4ccc(O)cc4)c(=O)c3c1O)C=CC(C)(C)O2	Tgondii IFNg -82
CC(C)Oc1ccc(C(=O)NCCc2csc(-c3ccc(Cl)cc3)n2)cc1	none
COc1ccc(NC(=O)CC(=O)N2CCN(C3CCCC3)C(=O)C2)c(OC)c1	none
CN(C)CCCOc1cccc(C(=O)O)c1	none
O=C(NCCc1csc(-c2ccccc2)n1)[C@H]1CCCN1C(=O)c1ccc(F)c(F)c1	none
CC[C@@H](C(=O)[C@@H](C)[C@@H](O)[C@H](C)[C@@H]1O[C@@H]([C@@H](CC)C(=O)O)CC[C@@H]1C)[C@H]1OC2(C=C[C@@H](O)[C@]3(CC[C@@](C)(C4CC[C@](O)(CC)[C@H](C)O4)O3)O2)[C@H](C)C[C@@H]1C (some centres undefined)	Tgondii IFNg -84
O=c1c2ccccc2oc2ccc(Cl)cc12	none
COc1cc2c(=O)c(-c3ccc(O)cc3)coc2cc1O	none
Cc1ccc(C2c3[nH]c4ccccc4c3CCN2C(=O)c2cccc(F)c2)cc1 (centres undefined)	Tgondii IFNg -128.6
Cc1ccc(CN2CCc3ncnc(NC4CC4)c3CC2)o1	none
CCn1c(CN2CCCC(n3c(=O)oc4ccc(Cl)cc43)C2)nc2ccccc21 (centres undefined)	Tgondii IFNg -87
Nc1nnc(SCc2c(Cl)cccc2Cl)s1	none
CCc1nc(C)cc(-c2cccc3cccnc23)n1	none
CCOC(=O)c1nc(N2CCN(C3CCCCC3)CC2)c2ccccc2n1	none
COc1ccc2oc(-c3ccccc3OC)cc(=O)c2c1	none
Cc1cc2nc3n(c2cc1C)C(=O)C1C2c4ccccc4C(c4ccccc42)C31 (centres undefined)	none
Oc1ccc(OCc2ccccc2)cc1	none
CC(C)C(=O)NCc1csc(C2CCCN(C(=O)c3ccccc3Cl)C2)n1 (centres undefined)	none
COC(=O)[C@@H]1CN(CC(C)C)C[C@H]1S(=O)(=O)c1ccccc1	none
Fc1cnc(NC2COC3(CCCN(CC4CCOCC4)C3)C2)nc1 (centres undefined)	none
CC(C)N1C2CCN(Cc3ccsc3)CC2C[C@H]1Cn1cncn1 (some centres undefined)	none
Cc1ccc(C2=NC3(CCN(CC(=O)Nc4ccc(Cl)cc4)CC3)NC2=O)cc1	none
O=S(=O)(NCC1CCN(C2Cc3ccccc3C2)C1)N1CCCC1 (centres undefined)	none
O=S(=O)(Nc1cc(Sc2ncn[nH]2)c(O)c2ccccc12)c1cccs1	Tgondii IFNg -98
Cc1oc(C2CCN(C(=O)Cc3c(F)cccc3Cl)CC2)nc1C(=O)N1CCCC1	Tgondii IFNg -73
COc1ccc(-c2nc3c(s2)CN(C(=O)Nc2cc(C)cc(C)c2)CC3)cc1	none
COC(=O)CN1C(=O)NC(C)(C)C1=O	none
COc1ccc(OC)c(S(=O)(=O)N2CCC3(CC2)Nc2cc(F)ccc2-n2cccc23)c1	none
O=C1C(=O)N(Cc2ccc(Cl)c(Cl)c2)c2ccccc21	none
COc1ccc(CNC(=O)c2nc(-c3ccc(C)cc3)n3c2CCCCC3)cc1	none
COc1cc(OC)c(NC(=O)Nc2ccc(-c3nc(-c4ccc(C)cc4)co3)cc2)cc1Cl	Tgondii IFNg -77
CCc1cc(N2Cc3cnn(CCO)c3C2)nc(N2CCCC2)n1	none
Cc1cc(C)c2cc(C#N)c(NCCCn3ccnc3)nc2c1	Tgondii IFNg -101
CCCCc1ccc2nc(NC(=O)OC)[nH]c2c1	none
CC(C)(C)c1csc(CCNC(=O)c2cn3cc(Cl)ccc3n2)n1	none
O=S(=O)(Cc1nc(-c2ccsc2)no1)c1ccc(Cl)cc1	none
Cc1oc(-c2ccccc2)nc1CSc1nc2c(c(=O)[nH]1)CN(Cc1ccccc1)CC2	none
Cc1ccc(-c2cc(-c3csc(COC(=O)C(C)(C)C)n3)on2)cc1C	none
O=C(Nc1nc(-c2ccccc2)cs1)c1sc2cc(F)ccc2c1Cl	none
c1cc2c(cc1OCC1CCN(Cc3cc4n(n3)CCNC4)CC1)CCC2	Tgondii IFNg -87
COc1cc2ncnc(Nc3cccc(Br)c3)c2cc1OC	Tgondii IFNg -79
CCCCCC#CC(=O)Nc1nc2cc(C)c(C)cc2[nH]1	none
CN1CCN(S(=O)(=O)c2cc(C(=O)O)cc(-c3cccc4ccnn34)c2)CC1	none
N#Cc1cccc(-c2ccc(C3[C@@H]4CN(C(=O)Nc5ccc(C(F)(F)F)cc5)C[C@H]3N4)cc2)c1 (some centres undefined)	Tgondii IFNg -73!
CCOc1cc(C(=O)N2CCc3c([nH]c4ccccc34)C2c2cccnc2)cc(OCC)c1OCC (centres undefined)	none
COc1cc(Br)c(-c2cc3ccccc3oc2=O)cc1OC	Tgondii IFNg -86.3
COc1ccc(C(=O)N2CCc3c([nH]c4ccccc34)C2c2ccc(F)cc2)cc1 (centres undefined)	Tgondii IFNg -130
Cc1cc(C)n(Cc2nc(-c3ccc(NC(=O)c4ccc(F)cc4Cl)cc3)oc2C)n1	none
O=C(CNC(=O)OCc1ccccc1)NC1CCCCCC1	none
c1cnc(-c2cc(NC3CCNCC3)nc3[nH]ccc23)cn1	none
Cc1ccc(S(=O)(=O)Nc2ccc3c(c2)C(=O)N([C@@H](C)CO)C[C@H](C)[C@@H](CN(C)Cc2ccc(C(F)(F)F)cc2)O3)cc1	none
Cc1ccc(SC(=O)c2cc(C)n(-c3c(Cl)cc(Cl)cc3Cl)n2)cc1	Tgondii IFNg -100
Cc1cccc(OCCCN(C)C(=O)CN)c1C	none
Cc1nnsc1C(=O)Nc1cccc(N)c1	none
CCc1ccc(NC(=O)N2CCC3(CC2)c2cccn2-c2ccc(C)cc2N3CC)cc1	none
O=C(C1CCOCC1)N1CCO[C@@H]2[C@H]1CC[C@H]2Oc1ccccn1	none
